Rows were chosen to be rich in hits. Some 3.4% of all compounds tested hit in one or more screens of this group.
MITF primary – blocks human microphthalmia-associated transcription factor. O75030. AlphaScreen MITF homodimerization, bead proximity signal. inhibition, % at 2.6 µM. 650,000 tested, 0.91% active; in the data active = inhibition above about 50%;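 note: 0% = vehicle wells with protein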
TEAD-YAP block – TEAD-YAP interaction inhibition; inhibition, % at 9.12 µM; HEK-TIYL cells, TEAD-Gal4/YAP UAS-luciferase luminescence; 640,000 tested, 1.4% active; in the data active = inhibition above about 32%;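 note: 0% = median of test compound wells and 100% = reference inhibitor wells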
GPR151 ag – activators of human GPR151. PathHunter beta-arrestin GPR151 cells, luminescence. activation, % at 11.2 µM. 650,000 tested, 1% active. AID 1508602; in the data active = activation above about 4.9%;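 note: 0% = median of compound wells and 100% = cells with positive control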
Target sequence (Q8TDV0 whole entry, looked up): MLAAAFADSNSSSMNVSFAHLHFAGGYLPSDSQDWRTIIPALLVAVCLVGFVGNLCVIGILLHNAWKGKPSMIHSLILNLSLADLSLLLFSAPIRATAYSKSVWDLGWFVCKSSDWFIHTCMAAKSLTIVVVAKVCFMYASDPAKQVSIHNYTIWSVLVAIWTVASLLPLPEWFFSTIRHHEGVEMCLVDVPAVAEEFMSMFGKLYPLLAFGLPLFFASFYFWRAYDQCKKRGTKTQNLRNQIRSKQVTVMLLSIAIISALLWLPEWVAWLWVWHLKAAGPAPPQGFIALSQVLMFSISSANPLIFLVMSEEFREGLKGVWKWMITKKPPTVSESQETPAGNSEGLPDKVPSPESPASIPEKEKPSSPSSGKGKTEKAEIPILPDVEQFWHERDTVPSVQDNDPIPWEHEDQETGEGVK
FBW7 act – human FBW7 E3 ligase activation, primary screen. Q969H0. AlphaScreen FBW7–phospho-cyclin E peptide binding, activator screen. normalized activity (activation), % at 26.1 µM. 650,000 tested, 0.13% active. AID 1259310; in the data active = normalized activity above about 1.9%;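 note: purified mutant Fbw7 with reduced substrate affinity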
Numbers without * were called inactive; ! = not active in a repeat.

SMILES | MITF primary | TEAD-YAP block | GPR151 ag | FBW7 act
COc1ccccc1C1CC(=O)Nc2cc(C)c(C)cc21 (configuration not stated) | 14 | 57* | 2 | 0
Cc1cc(NC(=O)C(C)NCCc2ccccc2)no1 (configuration not stated) | 22 | -1 | 1 | 0
CC(=O)N(C1=C(N2CCOCC2)C(=O)c2ccccc2C1=O)c1cc(C)cc(C)c1 | 36 | 39* | 1 | 0
CCOC(=O)c1ccc(NC(=O)C(CCSC)NS(=O)(=O)c2cccs2)cc1 (configuration not stated) | -6 | -9 | 0 | 0
NS(=O)(=O)c1cccc(Nc2ncnc3sc4c(c23)CCC4)c1 | 11 | 6 | 1 | 0
CC(=O)c1ccc2c(c1)Cc1ccccc1-2 | 10 | -14 | -1 | 0
O=C1c2ccc(O)c(O)c2C(=O)c2c(O)ccc(O)c21 | 66* | 2 | 2 | 1
CCOC(=O)C1CCCN(S(=O)(=O)c2cc(C(=O)Nc3ccc(CC)cc3)ccc2F)C1 (configuration not stated) | 10 | 1 | 0 | 1
CCn1c(=O)n(-c2ccccc2)c(=O)c2c3c(sc21)CN(C(C)=O)CC3 | 0 | 3 | 1 | 1
CCOc1ccc(OC)cc1/C=N/NS(=O)(=O)c1ccc(Cl)cc1 | 11 | 65* | 0 | 0
N#CC1=C(N)Oc2n[nH]c(-c3ccccc3)c2C1c1ccc([N+](=O)[O-])cc1Cl (configuration not stated) | 1 | -20 | 1 | 0
Cc1ccc(-c2cnn3c(N4CCCCC4CCO)ccnc23)cc1C (configuration not stated) | 3 | 7 | 0 | 0
CC(C)CCNS(=O)(=O)c1ccc(Oc2ccc(S(=O)(=O)NCCC(C)C)cc2)cc1 | 10 | 33* | 0 | 1
CC(C(=O)NCc1ccco1)N1CCN(C)CC1 (configuration not stated) | -3 | 6 | 2 | 0
C/C(=N\NC(=O)c1n[nH]c2c1CCC2)c1ccco1 | 4 | 52* | 0 | 0
c1ccc2c(c1)Nc1ccccc1C2NNC1c2ccccc2Nc2ccccc21 | 0 | 69* | 0 | 0
COC(=O)C1=C(C)NC2=C(C(=O)CC(c3ccccc3)C2)C1c1cc(OC)ccc1OC (configuration not stated) | 3 | 33* | 2 | 0
CCc1ccc(NC(=O)CONC(=Nc2ccc(C)cc2)c2nonc2N)cc1 | 12 | 12 | -1 | 0
CCOc1ccc(NC(=O)CSc2nc3n[nH]c(C)c3c(=N)n2-c2ccc(OCC)cc2)cc1 | 1 | 30 | -1 | 0
COC(=O)C1=C(C)NC(=S)NC1c1ccc(Cl)cc1 (configuration not stated) | 3 | 7 | 0 | 0
COc1ccc(NC(=S)Nc2ccccn2)cc1 | -7 | -71 | 0 | 0
Cc1cccc(C(=O)N2c3c(C)cccc3C(Nc3ccccc3C)CC2C)c1 (configuration not stated) | 8 | 3 | 1 | 0
COC(=O)CCCNc1ncnc2scc(-c3ccccc3)c12 | -2 | 35* | -1 | 0
COc1cccc(-c2csc(N3CCN(CC(=O)Nc4ccc(Cl)cc4)CC3)n2)c1 | 17 | -13 | -1 | 0
CC1(C)C(=O)OC(c2ccc(Br)cc2)C2(CCCCC2)C1=O (configuration not stated) | 13 | 2 | -1 | 0
SMILES | MITF primary | TEAD-YAP block | GPR151 ag | FBW7 act
CC(=O)c1cccc(NC(=O)CSC2N=c3ccc([N+](=O)[O-])cc3=N2)c1 (configuration not stated) | 71* | -1 | 0 | 0
CC(Nc1cccc2ccccc12)C(=O)N/N=C/c1ccc(O)cc1 (configuration not stated) | 8 | 34* | 0 | 0
Cc1nc2c(C(=O)NCc3ccc(F)cc3)cnn2c(C)c1Cc1ccccc1 | -3 | 0 | 1 | 0
COCCn1c(C)cc(C(=O)COC(=O)c2cccc(O)c2)c1C | -6 | 62* | -11 | 0
COc1ccc(N2C(=O)CSC2c2cccc(F)c2)c(OC)c1 (configuration not stated) | -25 | 3 | -1 | 0
O=C(CC1CCCCC1)Nc1nnc2n1CCS2 | 19 | -4 | 1 | 3.1*
Nc1ccc2oc(-c3ccc(O)c(Br)c3)nc2c1 | 1 | 59* | -10 | 0
CC(C)(C)CN1CCN(Cc2nc(-c3ccc(F)cc3)cs2)CC1CCO (configuration not stated) | 0 | 44* | -2 | 0
O=C(Cn1c2c(c3ccccc31)CCC2)Nc1nccs1 | 4 | 34* | 0 | 0
CCOC(=O)c1c(NC(=O)c2cc(Br)ccc2Cl)sc2c1CCCC2 | 14 | 0 | -2 | -1
COC(=O)Cn1cc(S(=O)(=O)Nc2ccccc2OC)c2cc([N+](=O)[O-])ccc21 | -2 | -5 | 0 | 0
CC(C)Oc1ccc(C2CC(=O)NC3=C2C(=O)CCC3)cc1 (configuration not stated) | 7 | 8 | 1 | 0
CCOC(=O)C1=C(C)NC2=C(C(=O)CCC2)C1c1cc2c(cc1[N+](=O)[O-])OCO2 (configuration not stated) | 8 | 23 | -1 | 0
CCC(Nc1n[nH]c(=O)[nH]c1=O)C(=O)OC (configuration not stated) | 4 | 12 | 0 | 0
COCCCNC(=O)C(=O)NC1CCCCCC1 | -7 | -1 | 1 | 0
O=C(NCCc1ccccc1)c1ccc(OC2CCN(C(=O)c3ccoc3)CC2)cc1 | 11 | 53* | 1 | 0
CN(C)c1cccc(Nc2nccc(Nc3ccc(N4CCOCC4)cc3)n2)c1 | 4 | 39* | 2 | 0
COC(=O)NC(=S)Nc1ccc2c(c1)N(C(C)=O)C(C)C2 (configuration not stated) | 2 | 13 | 0 | 0
COc1ccc(Cl)cc1N1C(=O)C2CCCN2C1c1ccccc1 (configuration not stated) | 6 | 2 | 1 | 1
O=C1NN(c2ccccc2)C(=O)/C1=C\c1ccc(-c2ccc([N+](=O)[O-])cc2)o1 | 5 | -10 | -1 | 0
CC(=O)Nc1ccc(NC(=O)c2cccc(N3CCN(c4ccccn4)CC3)n2)cc1 | -10 | 36* | 1 | 0
Cc1c(C2=N/C(=C/c3ccc(Cl)cc3Cl)C(=O)O2)cccc1[N+](=O)[O-] | 25 | 4 | 0 | 0
c1ccc(CNc2ccc3ncc(-c4ccco4)n3n2)nc1 | -11 | 53* | 0 | -1
CN(C)CCNCCOCCOc1ccccc1-c1ccccc1 | 0 | 5 | -1 | 0
CSc1ccc(-c2nc(CSCC(=O)NC(C)(C)C)c(C)o2)cc1 | -2 | -21 | 1 | 0
SMILES | MITF primary | TEAD-YAP block | GPR151 ag | FBW7 act
N#CC1=C(N)Oc2cc(N)ccc2C1C1CCCCC1 (configuration not stated) | -2 | 46* | 2 | 0
COc1ccccc1C1=NOC(C(=O)NCc2cccs2)C1 (configuration not stated) | -4 | 41* | 0 | 0
COc1cc(NC(=O)c2cccc(N3CCN(c4ccccn4)CC3)n2)cc(OC)c1OC | -11 | 42* | -2 | 0
CCN1C(=O)/C(=C2\C=Cc3ccccc3N2CC)SC1=S | 7 | -7 | 1 | -1
CC(=O)N1CN(Cc2cccnc2)Cc2c1sc1c2CCCC1 | -5 | -4 | 0 | 0
Cc1nc2cc(-c3ccccc3)nn2c(N)c1-c1ccccc1 | 10 | 37* | -3 | 0
Cc1sc(NC(=O)c2ccco2)c(C(c2cccnc2)N2CCC(Cc3ccccc3)CC2)c1C (configuration not stated) | 4 | 35* | -1 | 0
Fc1ccccc1C1CC(c2ccccc2)=NN1c1ccccc1 (configuration not stated) | 6 | 6 | 0 | 3.3*
